Shown are actives, neighbours in structure and some others; about 1.5% of the full set was active somewhere.
TrxR1 inh = rat TrxR1 inhibition; O89049; recombinant rTrxR1, NADPH fluorescence consumption, selenite substrate; Potency, µM (doses to about 114 µM), for inactives: at the top dose activity change, negative = inhibition, usual class: inhibitors; hit rate 1% among 390,000; further: potency means the concentration at half of the fitted maximal effect; on the % scale 0 is the no-effect control and ±100 the full control effect; nearly all actives have a fitted effect of over 65% in size
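Rat TrxR1 (90 nM in the dispensed reagent) was pre-reduced with 400 uM NADPH for 5 min at room temperature, then incubated with compound for 15 min. After 400 uM selenite was added, NADPH fluorescence (Ex 340/Em 450 nm) was followed for 8 min.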
mIDH1 inhibitor = human IDH1 R132H inhibition; IDH1-R132H enzyme, NADPH consumption, diaphorase/resazurin fluorescence; Potency, µM (highest dose often 76.6 µM), for inactives: at the top dose activity change, negative = inhibition, hits mostly inhibitors; hit rate 0.093% among 390,000; AID 602179; further: potency means the concentration at half of the fitted maximal effect; on the % scale 0 is the no-effect control and ±100 the full control effect; nearly all actives have a fitted effect of over 65% in size
Target sequence (O75874 whole entry R132H, stated change not applied): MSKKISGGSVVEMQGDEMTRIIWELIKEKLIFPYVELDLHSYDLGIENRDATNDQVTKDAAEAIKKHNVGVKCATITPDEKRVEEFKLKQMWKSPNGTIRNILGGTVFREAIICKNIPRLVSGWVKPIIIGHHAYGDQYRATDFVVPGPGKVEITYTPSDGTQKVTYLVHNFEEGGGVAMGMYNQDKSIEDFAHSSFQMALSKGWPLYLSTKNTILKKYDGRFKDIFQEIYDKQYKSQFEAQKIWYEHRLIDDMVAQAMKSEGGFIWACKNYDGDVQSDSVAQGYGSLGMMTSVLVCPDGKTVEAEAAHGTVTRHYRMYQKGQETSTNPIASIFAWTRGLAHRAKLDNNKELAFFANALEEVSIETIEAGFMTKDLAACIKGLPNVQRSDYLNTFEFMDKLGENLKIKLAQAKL
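IDH1-R132H (0.5 ug/mL dispensed) in pH 7.5 Tris buffer was preincubated 30 min with compound, then given a substrate mix of 0.016 mM NADPH and 2 mM alpha-KG for 80 min at room temperature; remaining NADPH was read by diaphorase/resazurin fluorescence.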
Eya2 phos inh = Eya2 (human) phosphatase inhibition | recombinant Eya2, OMFP fluorescence dephosphorylation (OMFP is methylfluorescein phosphate) | Potency, µM (titrated, usually from 76.9 µM), inactives show at the top dose activity, negative = inhibition, hits mostly inhibitors | hit rate 0.006% among 330,000; further: potency means the concentration at half of the fitted maximal effect; on the % scale 0 is the no-effect control and ±100 the full control effect
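Eya2 (0.2 uM) preincubated 10 min at ambient with compound, then OMFP substrate added at 50 uM; 10 min reaction in 50 mM HEPES pH 7.5, 50 mM NaCl, 5 uM MgCl2, 0.05% BSA, 1 mM DTT. Fluorescence read at Ex 485/Em 525 nm.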
TrxR1 substrate = is turned over as a substrate by rat TrxR1 | purified TrxR1 substrate turnover, NADPH consumption readout | Potency, µM (titrated, usually from 114 µM), without a hit: top-dose activity change, negative = substrate turnover | O89049 | AID 588456 | hit rate 0.01% among 390,000; further: potency means the concentration at half of the fitted maximal effect; on the % scale 0 is the no-effect control and ±100 the full control effect; nearly all actives have a fitted effect of over 50% in size
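Rat TrxR1, dispensed at 90 nM, was prereduced with 400 uM NADPH (final) for 5 min at ~22 deg C, then incubated with compound 15 min before 400 uM selenite. A first-read NADPH fluorescence drop versus no-compound background flagged substrates.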
Coupling enz = counter-screen for Giardia aldolase inhibitors: coupling enzyme system | activity change, negative = inhibition, % at 58.2 µM, hits read low | hit rate 0.67% among 290,000 | coupling enzyme system counterscreen, AmpLite Red fluorescence; in the data active means activity change below about -30%; further: on the % scale 0 is the no-effect control and ±100 the full control effect
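Coupling enzymes only (glyceraldehyde-3-phosphate) + compound, at 57.5 uM final, 10 min RT; add substrate/coupling/AmpLite Red mix, 20 min RT; fluorescence ex 525/em 598 nm. Actives flag coupling-system interference.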
IDH1 autofl = counter-screen for mutant IDH1 inhibitors: fluorescence interference; shares compounds with mIDH1 inhibitor; 750 tested, under 10 active; Resorufin detection reagent fluorescence interference, cell-free; inhibition of signal, % at 51.2 µM;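 further: 0% = wells with normal resorufin and full inhibition = wells lacking resorufin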
WT IDH1 inh = inhibits human wild-type IDH1, mutant selectivity check. WT IDH1 enzyme, NADPH diaphorase/resazurin fluorescence. hit rate 9% among 750. shares compounds with mIDH1 inhibitor. Potency, µM (titrated, usually from 115 µM), without a hit: top-dose activity change, negative = inhibition, usual class: inhibitors;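 further: potency means the concentration at half of the fitted maximal effect; 0% = full WT IDH1 enzyme control and full inhibition = no enzyme wells; nearly all actives have a fitted effect of over 55% in size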
Target sequence (O75874 whole entry, looked up): as the sequence (O75874 whole entry R132H, stated change not applied) above, with H132R counted along it
mIDH1 confirm = confirmation of human mutant IDH1 inhibitors; shares compounds with mIDH1 inhibitor; IDH1 R132H enzyme, NADPH diaphorase/resazurin fluorescence; Potency, µM (series often up to 76.6 µM), inactives show at the highest dose activity change, negative = inhibition, most hits filed as inhibitors; hit rate 83% among 750; AID 624002; further: potency means the concentration at half of the fitted maximal effect; nearly all actives have a fitted effect of over 50% in size
The depositor's hits bear a star; u = inconclusive; x = no result given; [ ] = another dose, or the depositor's remark. Unless noted, the call rests on the fitted dose curve; in most records, active means well fitted curve in the direction sought with a large enough effect; inconclusive means small, poorly fitted or top-dose-only effect, or another doubt; inactive means no such curve, though single readings can be large; an effect the other way counts as inactive or inconclusive.

SMILES	TrxR1 inh	mIDH1 inhibitor	Eya2 phos inh	TrxR1 substrate	Coupling enz	IDH1 autofl	WT IDH1 inh	mIDH1 confirm
O=C1NC[C@H](Cc2ccccc2)N(C[C@H]2CCCN2C[C@H](Cc2ccccc2)N2C[C@H](Cc3ccc(O)cc3)N(CC3CCCCCC3)C(=O)C2=O)C1=O	10%	u	x	0%	x	1	-5%	10µM*
c1ccc(-c2nc(-c3cccc4ccccc34)c(Nc3ccc4ccccc4c3)o2)cc1	x	x	x	x	-2	x	x	x
NC(=O)CN1C(=O)/C(=c2\sc3nc(=O)c(Cc4ccccc4)nn3c2=O)c2ccccc21	18µM*	u	-2%	3%	-1	2	40%	-6%
C=CCOC(=O)C1(C(NC(=O)OC)c2ccccc2)C(=O)Cc2ccccc21 (centres undefined)	x	x	x	x	3	x	x	x
Cc1c(/C=N/NC(=O)c2cc(=O)[nH]c(=O)[nH]2)c2ccccn2c1C(=O)c1ccccc1	-14%[57.1 µM]	u	4%	-4%[57.1 µM]	-4	-2	u	14µM*
Cc1cc(S(=O)(=O)NCC(c2ccco2)S(=O)(=O)c2ccccc2)ccc1F (centres undefined)	11%[57.1 µM]	-16%	x	0%[57.1 µM]	x	x	x	x
COc1ccc(NC(=O)c2cc(OCCCN(C)C)nn2Cc2ccccc2)cc1	x	x	x	x	0	x	x	x
NS(=O)(=O)c1ccc(N=Nc2ccc(O)c3ncccc23)cc1	13%[2.29 µM]	11%	-14%	0%[57.1 µM]	-4	x	x	x
CNc1c(Cl)cc(C=O)cc1Cl	u	x	x	-10%	x	x	x	x
CC1CCC(NC(=O)COC(=O)c2ccc3ncsc3c2)CC1 (centres undefined)	20%	-12%	-7%	7%	x	x	x	x
COC(=O)c1c(NC(C)=O)sc(Cc2ccccc2)c1C	12%	u	-2%	1%	0	-6	5%	50µM*
COCc1ccc(-c2c(-c3ccc(OC)cc3)oc(=O)c3cc(OC)c(OC)cc23)cc1	22%[57.1 µM]	32µM*	-7%	14%[57.1 µM]	x	-5	-4%	10µM*
O=C1c2cccc3c(N4CCCCC4)ccc(c23)C(=O)N1c1ccccn1	5%	0%	-9%	-2%	-6	x	x	x
Cc1cc(/C=N/n2c(COc3ccccc3)nc3ccccc3c2=O)c(O)c([N+](=O)[O-])c1	-2%	u	5%	-8%	0	6	4%	32µM*
CC(C)NC(=O)COC(=O)CNC(=O)C1CCCCC1	-6%	x	x	-5%	x	x	x	x
O=C(Nc1nc2c(s1)CCCC2)Oc1ccccc1	12%[57.1 µM]	2%	-20%	9%[57.1 µM]	0	x	x	x
O=C(CCCC(=O)N(c1ccc2c(c1)OCCO2)C(C(=O)NC1CCCCC1)c1ccc(Cl)cc1)Nc1ccccn1 (centres undefined)	22%	u	-21%	10%	0	-7	0%	13µM*
COc1ccc(-c2cc(-c3nnc(COC(=O)c4ccc(O)cc4)o3)c3ccccc3n2)cc1OC	6%[57.1 µM]	u	7%	6%[57.1 µM]	-1	1	6%	u
O=C(Nc1ccc(NC(=O)c2cccc([N+](=O)[O-])c2)cc1)c1cccc([N+](=O)[O-])c1	-15%	8%	1%	-11%	2	x	x	x
COc1ccc(N(C(=O)c2cnccn2)C(C(=O)NC2CCCCC2)c2ccccc2)cc1 (centres undefined)	-1%	u	-3%	-5%	0	-8	3%	35µM*
Cc1ccc(N2C(=O)c3n[nH]c(C)c3C2c2ccc(Cl)cc2)cc1 (centres undefined)	12%	u	x	-1%	x	-3	-3%	45µM*
O=C(Nc1ccccc1C(=O)Nc1ccccc1)c1ccccc1Br	15%[57.1 µM]	1%	x	-20%[57.1 µM]	x	x	x	x
COc1ccc(-c2ccc(OC)c(C3C4C=CCCC4(C)C(=O)N3Cc3ccccc3)c2)cc1OC (centres undefined)	1%	x	x	18%[57.1 µM]	1	x	x	x
Cc1ccc(N(C(=O)c2snc(C(N)=O)c2N)C(C(=O)NC2CCCC2)c2ccco2)cc1 (centres undefined)	-23%	u	4%	-7%	-3	7	-1%	28µM*
CN(N=O)c1ccc(/C=C2\C=Cc3ccccc32)cc1	4%	x	x	-3%	x	x	x	x
SMILES	TrxR1 inh	mIDH1 inhibitor	Eya2 phos inh	TrxR1 substrate	Coupling enz	IDH1 autofl	WT IDH1 inh	mIDH1 confirm
CC1CCN(c2ccccc2NC(=S)NC(=O)c2ccc(-c3cccc([N+](=O)[O-])c3)o2)CC1	-23%	-4%	-16%	-5%	1	x	x	x
O=C(CCl)c1ccc(Cc2ncc(C(F)(F)F)cc2Cl)s1	-49%	u	7%	8%[57.1 µM]	3	-12	u	22µM*
CCOC(=O)CSC1=NC(=O)/C(=C/c2ccc(OC)cc2)S1	16µM*	52µM*	1%	-13%	4	2	u	45µM*
CCOc1ccc2cc(C#N)c(SCC(=O)OCc3ccccc3)nc2c1	26%	x	x	15%	x	x	x	x
O=C(NC1CCCCC1)C(c1cccs1)N(C(=O)c1ccco1)c1ccc2c(c1)OCCO2 (centres undefined)	-4%	u	-7%	-12%	-7	-1	-20%	u
CC(=O)c1cccc(N(C(=O)c2ccco2)C(C(=O)NC2CCCCC2)c2ccc(C)o2)c1 (centres undefined)	-7%[57.1 µM]	u	-18%	8%[57.1 µM]	3	1	1%	40µM*
CCOC(=O)c1c(NC(=O)CN2CCCCC2)sc2c1CCN(C(=O)OCC)C2	-14%	12µM*	-9%	4%	x	-2	5%	6.3µM*
CC1(C)CC(=O)C2=C(C1)N1C(=C(C#N)C2c2ccccc2Cl)N=C(N)c2ccccc21 (centres undefined)	-6%[57.1 µM]	u	0%	-4%[57.1 µM]	-3	-1	3%	16µM*
COc1cccc(C(C(=O)NC2CCCCC2)N(C(=O)c2ccco2)c2ccccc2OC)c1 (centres undefined)	15%	u	-21%	1%	0	-4	-5%	u
CCOC(=O)C1=C(C)NC(SCC(=O)OC)=C(C#N)C1c1ccc(C(=O)OC)cc1 (centres undefined)	14%	5%	3%	-4%	0	x	x	x
CCCC(NC(=O)CCc1c(C)c2cc3c4c(oc3c(C)c2oc1=O)CCCC4)C(=O)O (centres undefined)	-8%	41µM*	-7%	12%	1	0	-9%	28µM*
O=C(Cc1ccc(F)cc1)NO	14%	x	x	9%	x	x	x	x
Cn1cc(S(=O)(=O)c2cccc(Cl)c2)c(=O)c2cc(F)c(N3CCCCC3)cc21	13%	u	x	72%	x	3	3%	13µM*

Source: PubChem
